Many of the other results were omitted from the sample, so hits are more common in it than they were.
Giardia FBPA inh = qHTS Assay for Inhibitors of Fructose-1,6-bisphosphate Aldolase from Giardia Lamblia. Potency, µM (highest dose often 59.6 µM), for inactives: at the top dose activity, negative = inhibition, hits mostly inhibitors. purified Giardia FBPA. actives 0.71% (n = 290,000); note: potency is the fitted concentration of half-maximal effect; % is set by controls: 0 for no effect and ±100 for the full control effect; nearly all actives have a fitted effect of over 55% in size
Target sequence (A8B2U2 whole entry, looked up): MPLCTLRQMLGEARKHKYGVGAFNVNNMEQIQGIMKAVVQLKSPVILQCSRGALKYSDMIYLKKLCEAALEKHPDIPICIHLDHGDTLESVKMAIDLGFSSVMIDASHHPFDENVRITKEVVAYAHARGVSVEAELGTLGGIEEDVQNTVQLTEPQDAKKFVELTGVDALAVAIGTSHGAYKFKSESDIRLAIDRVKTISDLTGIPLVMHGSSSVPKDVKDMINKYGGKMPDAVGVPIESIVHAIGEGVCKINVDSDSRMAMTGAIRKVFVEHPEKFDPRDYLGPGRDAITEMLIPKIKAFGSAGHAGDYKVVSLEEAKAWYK
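Giardia FBPA (40 nM reagent) was preincubated 10 min at RT with compound (up to 57.5 uM final), then substrate plus GAPDH/TPI/NAD/arsenate coupling system with diaphorase/resazurin was added; resorufin fluorescence (525/598 nm) was read after 20 min.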
LmPK inhibitor = qHTS Assay for Inhibitors of Leishmania Mexicana Pyruvate Kinase (LmPK); Q27686; purified LmPK, Kinase-Glo ATP luminescence, 1 h; Potency, µM (titrated, usually from 57.5 µM), for the others: top-dose activity change, negative = inhibition, usual class: inhibitors; actives 0.37% (n = 290,000); AID 1721, 2009; note: potency is the fitted concentration of half-maximal effect; % is set by controls: 0 for no effect and ±100 for the full control effect
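In 50 mM imidazole pH 7.2 with 7 mM MgCl2, LmPK (0.1 nM) turned over PEP (0.5 mM) and ADP (0.1 mM) for 1 h at room temperature. Luciferase read-out of ATP.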
Cycloheximide cs = Cycloheximide Counterscreen for Small Molecule Inhibitors of Shiga Toxin. actives 12% (n = 300,000). cell reporter, cycloheximide protein synthesis inhibition counterscreen. AID 2314, 2010. max response, %; in the data active = max response mostly above about 13%, no sharp cut-off; inactive = mostly below about 14%; note: read at 38.3 µM for the half of the compounds with a filed dose; 0% is about no effect
Sm TGR inh = qHTS Assay for the Inhibitors of Schistosoma Mansoni Peroxiredoxins; purified TGR, DTNB reduction, TNB absorbance 405 nm; Schistosoma mansoni thioredoxin glutathione reductase (TGR), Q962Y6; actives 3% (n = 360,000); Potency, µM (doses to about 114 µM), without a hit: at the top dose activity change, negative = inhibition, most hits filed as inhibitors; note: potency is the fitted concentration of half-maximal effect; % is set by controls: 0 for no effect and ±100 for the full control effect; nearly all actives have a fitted effect of over 60% in size
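Kinetic colorimetric format: TGR-catalysed, NADPH-driven DTNB reduction monitored via TNB absorbance. Enzyme dispensed at 20 nM; compound exposure 15 min at room temperature before reaction start.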
Shiga toxin inh = A qHTS for Small Molecule Inhibitors of Shiga Toxin | AID 2315, 2010 | inhibition, % at 38.7 µM | Vero cells, Shiga toxin protein synthesis inhibition reporter | actives 9.2% (n = 290,000); in the data active = inhibition mostly above about 28%, no sharp cut-off; inactive = mostly below about 43%; note: 0% is about no effect
TbPYK inhibitor = qHTS of Trypanosoma Brucei Inhibitors | pyruvate kinase (Trypanosoma brucei), Q57TT1 | TbPYK enzyme, Kinase-Glo Plus ATP luminescence, 45 min | Potency, µM (top dose mostly 76.8 µM), without a hit: at the top dose activity, negative = inhibition, actives largely listed as inhibitors | actives 0.12% (n = 410,000) | AID 624173, 2012; note: potency is the fitted concentration of half-maximal effect; % is set by controls: 0 for no effect and ±100 for the full control effect; nearly all actives have a fitted effect of over 50% in size
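Luminescent Kinase-Glo Plus end-point after 45 min room-temperature reaction of T. brucei pyruvate kinase started with 130 uM ADP (final). Buffer TEA 50 mM pH 7.2 with KCl, MgCl2, BSA, Tween-20; titration-based qHTS with fitted concentration-effect curves.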
* marks the source's active call; other numbers are inactive results; i = inactive; ? = inconclusive; · = not tested or not shown; + = active, no number; [ ] = remark or other dose. Unless noted, calls come from the whole dose curve; as a rule, active = well fitted curve in the direction sought with a large enough effect; inconclusive = small, poorly fitted or top-dose-only effect, or another doubt; inactive = no such curve, though single readings can be large; an effect the other way counts as inactive or inconclusive.

SMILES	Giardia FBPA inh	LmPK inhibitor	Cycloheximide cs	Sm TGR inh	Shiga toxin inh	TbPYK inhibitor
COc1nc2cc(C)ccc2cc1-c1noc(-c2cccnc2)n1	3%	0%	-5	-5%	29	·
CN(C)c1ccc(N=c2sc3ccccc3n2C)cc1	?	9%	54*	-28%	89*	?
Cc1cc(Cl)ccc1OCc1cn2cccnc2n1	1%	-1%	51*	-8%	84*	-1%
O=C(/C=C/c1ccc(Br)cc1)NC(=S)N1C[C@H]2C[C@H](C1)c1cccc(=O)n1C2	?	2%	-1	-18%	-3	-6%
COc1ccc(OC)c(S(=O)(=O)N2CCCc3ccccc32)c1	-15%	9%	-5	1%	-10	-4%
CNC(=O)C1CCC(Cn2c(=O)c3sccc3n(Cc3ccccc3)c2=O)CC1 (stereo not drawn)	·	·	·	-1%	·	2%
CC(C)Nc1ncnc2c1cnn2-c1ccc(Cl)cc1	-16%	5%	21*	-5%	31*	-3%
Cc1cc(C(=O)NNC(=S)NC2CCCCC2)cs1	·	-8%	17*	6%	34	-13%
CC(C)CC(=O)Nc1cccc(-c2csc(-c3ccccc3)n2)c1	8%	6%	39*	-5%	+	-5%
Cc1nn(-c2ccc(N3CCCC3)nn2)c(C)c1CCC(=O)N1CCN(c2ccccc2)CC1	·	·	·	-2%	·	0%
COc1ccc(C(=O)N2CCCN(C)CC2)cc1S(=O)(=O)N1CCCc2ccccc21	7%	0%	26*	-16%	51*	0%
COC(=O)c1ccc(S(=O)(=O)NCc2ccco2)n1C	6%	-2%	11	35µM*	31	-5%
O=C(/C=C/Nc1cccc(C(F)(F)F)c1)c1ccco1	-9%	-1%	39*	0%[57.1 µM]	80*	-9%
Cc1ccc(-c2nc(CCNC(=O)c3ccco3)cs2)cc1	·	·	·	-6%	·	7%
CN(c1ccccc1C(=O)NCc1ccco1)S(C)(=O)=O	-11%	2%	-2	40µM*	-3	-1%
O=[N+]([O-])c1ccccc1S(=O)(=O)N1CCCc2ccccc21	-9%	-1%	30*	-23%	·	-16%
CCC(C)C(NC(=O)c1ccccc1NC(=O)c1ccc(C)cc1)C(=O)O (stereo not drawn)	-28%	5%	55*	9%	94*	-7%
COc1cc(C(=O)NN2C(=O)NC3(CCC(C)CC3)C2=O)ccc1OC(F)F (stereo not drawn)	·	·	·	·	·	-6%
Oc1ccc(F)c2cccnc12	?	0%	-1	11%	2	?
CCN(CC)c1ccc(/C=N/NC(=O)OC(C)(C)C)cc1	0%	6%	34*	0%	85*	-1%
Cc1cccc(-n2c(-c3ccncc3)n[nH]c2=S)c1C	-26%	?	-1	1%	-11	?
O=C(CCCOc1ccc(Cl)cc1)NCCc1ccccc1	3%	7%	-3	3%	-6	-2%
CCc1ccc(CNC(=O)c2ccc(OC3CCN(C(C)=O)CC3)c(OC)c2)nc1	·	-6%	-7	0%	-16	0%
O=[N+]([O-])c1ccccc1/C=C\C=N\N1CCN(c2ccccc2)CC1	-7%	8%	25*	-1%	56	1%
C[C@H](NS(=O)(=O)c1ccc(Cl)cc1)C(=O)OCC(=O)NCCc1ccc(S(N)(=O)=O)cc1	·	·	·	·	·	3%
SMILES	Giardia FBPA inh	LmPK inhibitor	Cycloheximide cs	Sm TGR inh	Shiga toxin inh	TbPYK inhibitor
COC(=O)c1ccc(CN(Cc2ccc(OC)c(OC)c2)S(=O)(=O)c2ccc(F)c(C(=O)Nc3cc(C)ccc3C)c2)cc1	·	·	·	-1%	·	5%
O=C(CCC1CCCC1)NCc1ccccn1	5%	2%	13	1%	24	-7%
O=C(CSc1nccn1Cc1ccccc1)Nc1nccs1	0%	-8%	37*	-19%	+	-4%
CCC(C=C[C@@H]1OC(=O)C=C[C@H]1C)=C[C@H](C)CC=CC(C)=C[C@@H](C)C(=O)[C@@H](C)[C@H](O)[C@@H](C)CC(C)=CC(=O)O	?	·	6	·	i	·
CCOc1ccc(C2CC(=O)c3c([nH]c(C(=O)OCCOc4ccccc4)c3C)C2)cc1 (stereo not drawn)	·	·	·	-1%	·	6%
O=C(CC1COc2ccccc2O1)NCCc1ccccc1 (stereo not drawn)	·	4%	52*	7%	64*	-5%
Cc1ccc(CN(C(=O)COc2cccc([N+](=O)[O-])c2)c2ccccn2)o1	·	·	·	50µM*	·	-16%
O=P(/C(=N/O)N1CCCCC1)(N1CCOCC1)N1CCOCC1	17%	-1%	-2	1%	12	1%
O=C(Oc1ccc[nH]c1=O)c1cc([N+](=O)[O-])cc([N+](=O)[O-])c1	?	-2%	0	79µM*	-6	2%
O=C(CN1CCCc2ccccc21)N/N=C/c1ccc(O)cc1O	-23%	-2%	26*	-1%	71*	0%
CCn1cc(C=C2C(=O)c3ccccc3C2=O)c2ccccc21	-4%	-4%	12*	-1%	-13	-1%
Cc1nn(-c2ccccc2)c(OC(=O)c2ccc(F)cc2)c1S(=O)(=O)c1ccccc1	·	·	·	-6%	·	1%
CCN(CC)S(=O)(=O)c1ccc(/C=C/C(=O)OCC(=O)NCc2ccco2)cc1	·	·	·	·	·	2%
CN1CCCC(C(=O)c2ccc(Cl)cc2)C1 (stereo not drawn)	4%	3%	-3	35µM*	-9	-1%
Cc1nnc(NC(=O)CSCc2cc(=O)c3ccccc3[nH]2)s1	·	·	·	3%	·	-12%
Cc1nn(C)c(C)c1CN(C)C(=O)c1cc2nc(-c3ccco3)cc(C(F)(F)F)n2n1	-3%	21%	-3	13µM*	-11	-4%
c1ccc(-c2nn3c(-c4ccco4)nnc3s2)nc1	8%	0%	-2	25µM*	17	-14%
CC(C)CN1CCC2(CC1)CCN(C(=O)c1cccc(F)c1)CC2	3%	·	·	·	·	0%
OCc1ccc(O)c2ncccc12	?	1%	-2	22µM*	-3	-4%

Screens: PubChem BioAssay, National Center for Advancing Translational Sciences (NCATS)
